Each structure is given as a SMILES string. Inconclusive results are not listed. A call without a number means that no potency is given here. Active and inactive are the calls of the source. The call rests on the fitted dose curve; in most records, active means well fitted activation curve with a large enough effect; inconclusive means small, poorly fitted or top-dose-only effect; inactive means no such curve, though single readings can be large or run the other way.
Potency means the concentration at half of the fitted maximal effect.

The nature of this assay: qHTS Assay for NPC1 Promoter Activators: Hit Validation Using Renila Luciferase Read-Out for NPC1. The conditions noted are these: Huh7 NPC1 promoter-luciferase reporter, luminescence, 24 h; series mostly up to 76.9 µM. The method, boiled down:
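Huh7 cells stably carrying NPC promoter-luciferase reporter, exposed to compound for 24 h at 37 deg C. Luminescence read 10 min after adding luciferase detection reagent at room temperature.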
Background: In qHTS, concentration-response curves come from the screen itself.
For `CCOC(=O)c1cc2sccc2n1CC(=O)N1CCCc2ccccc21`, the Potency entry is “inactive”.

On to `COc1ccc(OC)c(S(=O)(=O)N2CCN3CCCC3C2)c1` (centres undefined), for which the Potency is 32.8 µM (active).

Consider `CC1CCc2sc(C(=O)NNC(=S)NC3CC3)cc2C1` (centres undefined), for which the Potency result was “inactive”.

As to `Cc1ccc(NC(=O)NC(=O)c2ccccc2)cc1F`, the Potency result was “inactive”.

On to `O=C(C1COc2ccccc2O1)N1CCN(S(=O)(=O)c2ccccc2)CC1` (centres undefined), for which the Potency result was “inactive”.

As for `CCN(CC)S(=O)(=O)c1ccc(NCc2ccccn2)nc1`, the Potency result is “inactive”.

Regarding `CCOC(=O)c1ccc(-c2nnc(-c3ccc(Cl)cc3Cl)o2)cc1`, the Potency entry is “inactive”.

`CC1CCCN(C(=S)Nc2ccc(Nc3ccccc3)cc2)C1` (centres undefined): the Potency result is “inactive”.

Consider `CC1CN(C(=O)c2ccncc2)CC(C)O1` (centres undefined), for which the Potency entry was “inactive”.

As for `Nc1ccccc1C(=O)N/N=C1/C2CN3CCN(C2)CC1(Cc1ccccc1)C3`, the Potency entry was “inactive”.

As to `N#CC/C(N)=N/NC(=O)CCCNc1ncc(C(F)(F)F)cc1Cl`, the Potency result was “inactive”.

Consider `COCCSc1ncnc2c1oc1nc3c(cc12)COC(C)(C)C3`, for which the Potency entry is “inactive”.

Turning to `COc1ccc(NC(=O)CSc2ccc([N+](=O)[O-])cc2)cc1S(=O)(=O)N1CCOCC1`, the Potency entry is “inactive”.

Consider `Cc1ccc(C(=O)c2cn[nH]c2-c2ccccc2O)cc1`, for which the Potency result was “inactive”.

Regarding `CCOc1cc(C(=O)N=c2sccn2C)ccc1OC(F)F`, the Potency result is “inactive”.

On to `CCC1CCCCN1CCCNC(=O)c1ccc2nc(N3CCCCC3)sc2c1` (centres undefined), for which the Potency entry is “inactive”.

`O=C(CCS(=O)(=O)c1ccccc1)Nc1ccc(-c2nc3ccccc3s2)cc1`: the Potency result was “inactive”.

For `COc1ccc(/C=C\c2onc(C)c2S(=O)(=O)N2CCC(C(=O)NCCC(C)C)CC2)cc1`, the Potency entry is “inactive”.

`COC(=O)c1cn(NC(=O)C2CCCCC2)c(=O)c2ccccc12`: the Potency result is “inactive”.

On to `Cc1cccc(C)c1NC(=O)Nc1cccs1`, for which the Potency result was “inactive”.

Turning to `O=S(=O)(c1cccs1)N1CCN(c2ncccn2)CC1`, the Potency entry was “inactive”.

`C=CCc1ccc(OCCOCCNCCOC)c(OC)c1`: the Potency entry was “inactive”.

Consider `O=C(CSc1nnc(Cc2cc(=O)[nH]c(=O)[nH]2)n1-c1ccc(Cl)cc1)NC1CCCC1`, for which the Potency result is “inactive”.

With `Cc1ccc2nc(NC(=O)CCn3cccc3)sc2c1`, the Potency result is “inactive”.

With `CCOC(=O)CSc1nc2cc3c(cc2cc1C#N)OCO3`, the Potency result was “inactive”.

For the compound `CCN(CC(=O)N(CC(C)C)c1c(N)n(CC(C)C)c(=O)[nH]c1=O)Cc1nc2ccccc2c(=O)[nH]1`, the Potency entry was “inactive”.

Regarding `NC(=O)COC(=O)c1ccc2noc(-c3ccccc3)c2c1`, the Potency result was “inactive”.

For `COc1ccc(-n2cc(-c3ccc(Cl)cc3)[nH]c2=S)cc1`, the Potency entry is “inactive”.

`COc1ccc(-c2cc(C(=O)Nc3ccccc3F)on2)cc1`: the Potency result is “inactive”.

For `COC(=O)CSc1nc2cc3c(cc2cc1C#N)OCO3`, the Potency entry is “inactive”.

As to `O=C(CCN1C(=O)c2ccccc2C1=O)Nc1ccc(-c2nc3ccccc3s2)cc1`, the Potency result is “inactive”.

With `O=CN1CCN(C(=O)c2ccccc2Cl)CC1`, the Potency entry is “inactive”.

Take `Cc1ccc(NC(=O)c2cccc(N3C(=O)CCC3=O)c2)nc1`: the Potency result was “inactive”.

For `COC(=O)c1ccccc1NC(=O)c1cc(-c2cccs2)on1`, the Potency entry was “inactive”.

Turning to `CC(C)CC(=O)N1CCN(c2ccc(NC(=O)c3ccco3)cc2)CC1`, the Potency entry was “inactive”.

For the compound `CCOc1ccc(CNC(=O)C2CCCN(S(C)(=O)=O)C2)cc1OC` (centres undefined), the Potency entry was “inactive”.

In the case of `Cc1ccc(C(=O)Nc2ccc(N3CCN(C)CC3)nc2)cc1`, the Potency result is “inactive”.

With `Cc1cccc(NC(=O)CSc2nc3ccccc3o2)c1`, the Potency entry is “inactive”.

Consider `CC1(C)CC(=O)c2c(O)c(-c3ccccc3)c(=O)n(-c3ccccc3)c2C1`, for which the Potency entry was “inactive”.

Values taken from PubChem BioAssay AID720526 (National Center for Advancing Translational Sciences (NCATS), 2013).
